Sampled rows, rich in hits. Any-hit rate of the full collection: about 8%.
SARS PLP yeast – blocks SARS-CoV papain-like protease in a yeast assay; S. cerevisiae expressing SARS-CoV PLpro, growth rescue; Potency, µM (doses to about 32.9 µM), for the others: top-dose activity, positive = growth rescue, most hits filed as activators; 330,000 compounds, 0.19% hits; AID 485353; calls by dose curve; further: potency means the concentration at half of the fitted maximal effect; 0% is about no effect; nearly all actives have a fitted effect of over 55% in size
FMDV antiviral – foot and mouth disease virus antiviral activity; FMDV antiviral cell-based qHTS; Potency, µM (highest dose often 57.9 µM), inactives show at the top dose activity change, negative = inhibition, usual class: inhibitors; 410,000 compounds, 1.2% hits; AID 1159524; calls by dose curve; tested in HEK293T cells; further: read-out not given here; potency means the concentration at half of the fitted maximal effect; on the % scale 0 is the no-effect control and ±100 the full control effect; nearly all actives have a fitted effect of over 45% in size
Lassa entry inh – blocks Lassa virus binding to or entry into cells. Lassa virus pseudotype entry inhibition, cell reporter. Potency, µM (titrated, usually from 37.9 µM), for the others: at the highest dose activity change, negative = inhibition, hits mostly inhibitors. 300,000 compounds, 1.2% hits. AID 540256; calls by dose curve; tested in HEK293 cells; further: potency means the concentration at half of the fitted maximal effect; on the % scale 0 is the no-effect control and ±100 the full control effect; nearly all actives have a fitted effect of over 50% in size
HCMV inh – inhibitors of human cytomegalovirus; activity change, negative = inhibition, % at 57.5 µM; HFF cells, HCMV-luciferase reporter, 72 h; hits give low values; AID 1259415; 410,000 compounds, 4.5% hits; in the data active means activity change below about -60%; inconclusive means no clear call, values can overlap the other calls; inactive means above about -39%; further: on the % scale 0 is the no-effect control and ±100 the full control effect
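After 16 h attachment at 37C, HFF cells received test compound and HCMV-luciferase (1 PFU/cell); reporter luminescence read 72 h later, data normalized against buffer-only and known inhibitor Salinomycin.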
Marburg entry inh – blocks Marburg virus binding to or entry into cells | Marburg virus pseudotyped entry inhibition, cell reporter | Potency, µM (top dose mostly 37.8 µM), without a hit: top-dose activity change, negative = inhibition, usual class: inhibitors | 300,000 compounds, 1.8% hits; calls by dose curve; tested in HEK293 cells; further: potency means the concentration at half of the fitted maximal effect; on the % scale 0 is the no-effect control and ±100 the full control effect
HCV inhibitor – HCV inhibition; AID 651820; Huh7.5.1 HCVcc-Cre infection, luciferase reporter, 44 h; 340,000 compounds, 3.4% hits; Potency, µM (highest dose often 41.8 µM), for the others: at the top dose activity change, negative = inhibition, hits mostly inhibitors; active means well fitted inhibition curve with a large enough effect; inconclusive means small, poorly fitted or top-dose-only effect, or another doubt; inactive means no such curve, though single readings can be large or run the other way; further: potency means the concentration at half of the fitted maximal effect; on the % scale 0 is the no-effect control and ±100 the full control effect
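Luciferase read-out (15 sec integration) after a 15 min room-temperature substrate step quantifies HCVcc-Cre infection. Cells, 1,000 per well, had compound added 4 h post-plating, then virus at ~0.5 moi, and were cultured 44 h.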
Active calls of the source: *; ? = inconclusive; . = no result given; + = active, no number; ! = a repeat was not active; [ ] = another dose, or the depositor's remark.

SMILES	SARS PLP yeast	FMDV antiviral	Lassa entry inh	HCMV inh	Marburg entry inh	HCV inhibitor
CCc1cccc(NC(=O)c2ccc3c(=O)n4c(nc3c2)CCCCC4)c1	-2%	-29%	.	-17	.	13µM*
O=C(NCCSCc1ccccc1)C1CCN(S(=O)(=O)Cc2ccccc2)CC1	.	-21%	-4%[46.1 µM]	-14	-23%[46.1 µM]	.
Cc1c(C(=O)NCc2ccc3c(c2)OCO3)cnn1-c1ncc2c(n1)-c1ccccc1CC2	.	47%	.	.	.	.
O=C(CSc1ncn[nH]1)Nc1ccc([N+](=O)[O-])cc1Br	11%	-3%	?	-65*	?	-22%
CSc1c(SCc2ccccc2)cnn(-c2ccccc2)c1=O	11%	-17%	5.2µM*	4	28%	-14%
Cc1ccc(C)c(OCC(=O)Nc2nc3ccc([N+](=O)[O-])cc3s2)c1C	5%	0%	-1%	-65*	0%	11µM*
Cc1cc(Cl)ccc1OCC(=O)N1CCCN(C(=O)COc2ccc(Cl)cc2C)CC1	-96%	?	?	-26	15µM*	?
CC1CCN(CC2CCN(C(=O)Nc3ccc(Br)cc3F)CC2)CC1	.	-11%	20%[46.1 µM]	-23	.	.
O=S(=O)(NCC1CCCO1)c1ccc(Cl)c2ccccc12 (stereo not drawn)	.	83%	.	-84*	.	.
CCC(C)NCC(=O)Nc1cc(S(=O)(=O)N(CC)c2ccccc2)ccc1Cl (stereo not drawn)	3%	0%	?	?	21µM*	?
COc1cc2nc(SCC(=O)Nc3ccccc3C)n3nc(CCn4c(C)nc5ccccc54)nc3c2cc1OC	.	-14%	-1%[46.1 µM]	2	11%[46.1 µM]	.
Cc1nn(C)c(C)c1CCC(=O)NC1CC(C)(C)Cc2c1cnn2-c1ccccc1 (stereo not drawn)	1%	-7%	8%	-69*	-1%	-4%
CC1CCCN(S(=O)(=O)c2ccc(C(=O)Nc3nnc(-c4ccccc4Cl)o3)cc2)C1 (stereo not drawn)	-15%	-13%	?	-98*	?	-9%
Cn1c(=O)c2c(nc(NCCc3ccccc3)n2CC(=O)NCCc2ccccc2)n(C)c1=O	-5%	-25%	-9%	75	10%	-12%
CC(C)CCNc1nc2c(S(=O)(=O)c3ccc(Br)cc3)nnn2c2ccsc12	.	-23%	10%[46.1 µM]	43	.	.
COc1ccc(S(=O)(=O)N2N=C(c3cccc(NS(C)(=O)=O)c3)CC2c2ccco2)cc1 (stereo not drawn)	3%	9%	.	?	.	0%
CCc1ccc(-n2nc(C)c3c2NC(=O)CSC3c2ccccc2C)cc1 (stereo not drawn)	.	?	?	-80*	14%[46.1 µM]	.
CCc1nn2c(=O)c(S(=O)(=O)Nc3cccc(F)c3)c(C)nc2s1	-2%	8%	?	-30	-3%[46.1 µM]	3%
O=C(CN1CCN(c2ccccc2F)CC1)Nc1cccnc1Cl	0%	-8%	-4%	-36	-10%[46.1 µM]	-14%
COc1cc(C=C(C(C)=O)C(C)=O)ccc1O	12%	?	-21%	16	2%	5%
Cc1ccc(N2CC(C(=O)NC3CCCCCC3)CC2=O)cc1 (stereo not drawn)	.	-18%	.	-64*	.	.
COC(=O)[C@@H]1[C@@H](CO)[C@@H]2Cn3c(ccc(Br)c3=O)[C@@H]2N1Cc1cccc(F)c1	.	.	.	-3	.	.
CCOc1ccc(-c2nc(CN3CCCC(C(=O)N4CCOCC4)C3)c(C)o2)cc1 (stereo not drawn)	-6%	9%	-12%[46.1 µM]	18	-7%[46.1 µM]	-5%
CCOC(=O)CNS(=O)(=O)c1cc(-c2nnc(Nc3ccc4c(c3)OCO4)c3ccccc23)ccc1C	-20%	35%	-24%	-65*	?	?
Cc1cccc(OCC(=O)Nc2ccc(Cl)c(-c3nc4ncccc4o3)c2)c1C	.	-25%	?	-23	-8%[46.1 µM]	.
SMILES	SARS PLP yeast	FMDV antiviral	Lassa entry inh	HCMV inh	Marburg entry inh	HCV inhibitor
NNC(=O)c1ccc(COc2ccc3c(c2)CCC3)o1	-36%	0%	-25%	35	?	0%
COc1ccc(CCc2nnc(CCC(=O)N(C)Cc3ccnc4ccccc34)o2)cc1	0%	?	13µM*	-64*	?	?
CSc1ccc(CCNC(=O)CN2C(=O)c3cccnc3Oc3ccc(C)cc32)cc1	4%	?	?	+!	-9%[46.1 µM]	?
CNC(=O)N(O)C1N(/N=C/c2ccc(N(C)C)cc2)C(=S)SC1(C)C (stereo not drawn)	0%	61%	.	-7	.	-12%
CCN(Cc1ccccc1)C(=O)COC(=O)c1c(C)nsc1NC	3%	?	.	-66*	.	11µM*
CCCc1ccc2oc(C(=O)N(Cc3ccncc3)CC3CCCO3)c(C)c2c1 (stereo not drawn)	-13%	17%	6.3µM*	-13	?	?
CC1CCN(c2ccc(-c3cccc(NC(=O)C(F)(F)F)c3)nn2)CC1	0%	16µM*	2.2µM*	-4	?	-20%
Cc1nc(NC(=O)c2ccccc2)sc1-c1csc(Nc2ccc(Cl)cc2)n1	-9%	.	.	.	.	.
COc1cccc(NC(=O)C2CCCN(c3nnc(-n4c(C)ccc4C)s3)C2)c1 (stereo not drawn)	.	0%	6%[46.1 µM]	8	3%[46.1 µM]	.
COc1ccc(Oc2ccc(/C=N/NC(=O)c3cccnc3)cc2[N+](=O)[O-])cc1	-3%	0%	.	-80*	-29%[46.1 µM]	?
CN(c1ccccc1)S(=O)(=O)c1ccc(NC(=O)c2nc(S(C)(=O)=O)ncc2Cl)cc1	.	11µM*	?	-111*	?	10µM*
NS(=O)(=O)c1ccc(N2N=C(c3ccc(Br)cc3)CC2c2ccc(F)cc2)cc1 (stereo not drawn)	-18%	22µM*	7.9µM*	-17	10µM*	?
CCc1ncc(CN2CCCC(C(=O)Nc3cccc(-c4cccc(C)c4)c3)C2)cn1 (stereo not drawn)	-4%	-14%	-16%	14	?	-29%
O=C(COc1ccccc1Cl)N(Cc1cccc(F)c1)C1CCS(=O)(=O)C1 (stereo not drawn)	.	4%	1%[46.1 µM]	8	-9%[46.1 µM]	.
COc1ccc2c(c1)Cc1sc(NC(=O)c3ccccc3C)nc1-2	.	6%	3%[46.1 µM]	-26	?	.
O=C(CSc1nnc2scc(-c3ccccc3)n12)Nc1nsc(-c2ccc(Cl)cc2)n1	.	?	11%	-73*	?	6%
COc1ccc(CCn2c3c(c(=O)[nH]c2=O)C(NC(=O)c2ccccc2)(C(F)(F)F)C(=O)N3)cc1OC (stereo not drawn)	.	-8%	14%[46.1 µM]	6	11%[46.1 µM]	.
Cc1nc2cccnc2n1-c1cccc(C(=O)N2CCN(c3ccc(Cl)cc3)CC2)c1	.	13µM*	?	?	.	.
O=C(/C=C/c1cccc([N+](=O)[O-])c1)NC(=S)Nc1ccccc1C(=O)O	1%	.	.	.	.	.
CCOC(=O)N1CCN(Cc2nc3cc(NC(C)=O)ccc3n2C(C)C)CC1	.	-16%	-24%[46.1 µM]	69	?	.
COc1ccc(C2=NN(C(=O)c3ccco3)C(c3cccs3)C2)cc1OC (stereo not drawn)	.	8%	.	62	.	.
Cc1cccc(-n2ncc3c2CCCC3NC(=O)c2ccc[n+]([O-])c2)c1C (stereo not drawn)	6%	-26%	.	?	.	13µM*

Compound activity from PubChem BioAssay.
